TDP1 cell CPT – DT40-hTDP1 cell growth loss with CPT; chicken DT40 Tdp1-/-;hTDP1 cells + 20 nM CPT, ATP luminescence, 48 h; 12% of 420,000 active; Potency, µM (highest dose often 46.2 µM), without a hit: at the top dose activity change, negative = growth inhibition, usual class: inhibitors; note: nearly all actives have a fitted effect of over 55% in size
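Chicken DT40 Tdp1-/- cells stably complemented with human TDP1 were seeded at 400 cells/well in medium containing 20 nM camptothecin, exposed to pin-transferred compounds, and grown at 37 °C for at least 48 hr. Viability was read as ATP luminescence.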
KAT2A inh – inhibitors of human GCN5L2 histone acetyltransferase. GCN5L2 HAT assay, ThioGlo1 CoA-SH fluorescence. Potency, µM (highest dose often 58.9 µM), inactives show at the highest dose activity change, negative = inhibition, actives largely listed as inhibitors. 0.21% of 390,000 active. AID 504327
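Enzyme at 20nM final was mixed with library compounds for 15 min at room temperature. Peptide H3(1-25) at 75uM, acetyl-CoA at 70uM and ThioGlo1 at 50uM were then added. Plates were read immediately and after 20 min (Ex340nm/Em540nm).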
TDP1 cell noCPT – qHTS for Inhibitors of human tyrosyl-DNA phosphodiesterase 1 (TDP1): qHTS in cells in absence of CPT. AID 686978, 2013. 15% of 420,000 active. DT40 Tdp1-/- hTDP1 cells, no CPT, ATP luminescence, 48 h. Potency, µM (series often up to 46.2 µM), inactives show top-dose activity change, negative = growth inhibition, actives largely listed as inhibitors; note: nearly all actives have a fitted effect of over 55% in size
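DT40 Tdp1-/-;hTDP1 cells, no CPT (DMSO vehicle only), 400 cells/well; compounds pin-transferred; ≥48 hr, 37 °C; CellTiter-Glo 30 min RT dark, luminescence read.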
PLK1 PBD inh – blocks phosphopeptide binding to human PLK1 polo-box domain. Plk1 PBD binding of FITC phosphopeptide, fluorescence polarization. 2.8% of 360,000 active. P53350. Potency, µM, for the others: max response, negative = inhibition, actives largely listed as inhibitors. AID 720504; note: series mostly up to about 57 µM; nearly all actives have a fitted effect of over 65% in size
VDR inhibitor – vitamin D3 receptor (human) inhibition | 0.93% of 400,000 active | Potency, µM, for the others: max response, negative = inhibition, usual class: inhibitors | VDR-SRC2-3 peptide fluorescence polarization, 2 h
Target sequence (P11473 whole entry, looked up): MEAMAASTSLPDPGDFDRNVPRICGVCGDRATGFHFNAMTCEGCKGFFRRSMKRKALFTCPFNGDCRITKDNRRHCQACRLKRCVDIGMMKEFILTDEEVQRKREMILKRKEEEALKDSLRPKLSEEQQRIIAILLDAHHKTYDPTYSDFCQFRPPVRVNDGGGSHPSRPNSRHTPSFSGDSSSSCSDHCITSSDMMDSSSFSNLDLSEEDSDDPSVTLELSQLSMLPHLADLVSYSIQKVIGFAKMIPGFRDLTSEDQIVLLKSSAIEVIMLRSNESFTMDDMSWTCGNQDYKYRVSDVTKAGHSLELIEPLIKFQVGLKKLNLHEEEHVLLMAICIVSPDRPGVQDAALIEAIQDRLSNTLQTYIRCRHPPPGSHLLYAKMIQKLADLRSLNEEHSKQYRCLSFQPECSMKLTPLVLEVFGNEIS
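Fluorescence polarization assay measuring small-molecule disruption of VDR binding to the coregulator peptide SRC2-3. Compounds were pin-transferred (23 nl) into the reagent mix and incubated 2 h at room temperature before reading.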
TDP1 block – inhibitors of human tyrosyl-DNA phosphodiesterase TDP1; Q9NUW8; recombinant TDP1, AlphaScreen DNA substrate cleavage; Potency, µM (titrated, usually from 130 µM), for the others: at the top dose activity change, negative = inhibition, hits mostly inhibitors; 0.28% of 350,000 active; AID 485290; note: nearly all actives have a fitted effect of over 40% in size
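Recombinant human Tdp1 (E. coli-expressed, 1 nM final) preincubated with compounds 15 min at room temperature, then 5'-biotin/3'-phosphotyrosine-FITC DNA substrate (15 nM final) added for 5 min. AlphaScreen beads (10 ug/ml final) added 10 min; cleavage lowers signal.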
An asterisk follows results filed as active; u = inconclusive; x = no result given; ! = a repeat was not active; [ ] = remark or other dose. Only some compounds are listed: those with a hit (about 18% of all), similar ones and a draw of the others. Calls come from the whole dose curve; as a rule, active = well fitted curve in the direction sought with a large enough effect; inconclusive = small, poorly fitted or top-dose-only effect, or another doubt; inactive = no such curve, though single readings can be large; an effect the other way counts as inactive or inconclusive. % is set by controls: 0 for no effect and ±100 for the full control effect; potency is the fitted concentration of half-maximal effect.

SMILES	TDP1 cell CPT	KAT2A inh	TDP1 cell noCPT	PLK1 PBD inh	VDR inhibitor	TDP1 block
Cc1nn(-c2ccccc2)c(C)c1/C=N\NS(=O)(=O)c1ccc(Cl)cc1	-26.9%	-0.4%	-14.0%	-10.8%	12.1%	-1.1%
Cc1ccccc1OCCCN1CCCC1	-9.0%	-5.7%	14.2%	-4.7%	0.2%	-5.9%
CS(=O)(=O)N1CCC(c2noc(-c3ccc(C(F)(F)F)cc3)n2)CC1	9.2µM*	1.1%	10.3µM*	0.5%	-6.4%	7.6%
Cc1ccc(C)c(-n2nnc(-c3nc(-c4ccccc4C)no3)c2C)c1	16.4µM*	2.4%	14.6µM*	x	18.9%	2.6%
COCCN(CCOC)c1ncc(Cl)c(C(=O)c2c(C)cc3ccccn23)n1	u	-3.9%	20.6µM*	1.5%	-12.7%	2.1%
CCN(CCCNC(=O)C1CCN(S(=O)(=O)N2CCC3(CC2)OCCO3)CC1)c1ccccc1	-18.0%	u	-11.9%	-1.7%	-8.6%	-3.1%
COC(=O)c1ccccc1NC(=O)CSc1c2c(nc3ccc(Cl)cc13)CCCC2	u	-2.8%	11.6µM*	x	-17.7%	-2.3%
COc1ccc(C(=O)Nc2nc(-c3ccccn3)cs2)cc1S(=O)(=O)N1CCOCC1	13µM*	1.5%	5.17µM*	23.8µM*	u	-0.2%
CCOC(=O)c1nn(-c2ccc(Br)cc2)cc1C(=O)c1cccc2ccccc12	8.2µM*	-14.1%	16.4µM*	2.7%	7.4%	-2.0%
CCc1nc(SCC(=O)Nc2ccc(N(CC)CC)cc2)n[nH]1	-7.5%	x	-9.7%	29.9µM*	6.9%	x
CN(CC(=O)Nc1sccc1C(N)=O)S(=O)(=O)c1ccc(Cl)cc1	u	-2.1%	u	-11.4%	2.4%	1.3%
CCCNC(=O)c1cc(C2CCCCN2S(=O)(=O)Cc2cccc(C(F)(F)F)c2)on1 (centres undefined)	-29.3%	x	-58.6%	-5.7%	x	x
O=C(C1=C[C@H](c2csc3ccccc23)C[C@H](OCc2ccc(CO)cc2)O1)N1CCOCC1	u	-4.7%	u	-11.9%	2.6%	5.1%
Nc1cccc(N=[N+]([O-])c2cccc(N)c2)c1	u	x	-14.6%	9.4%	10.3%	x
CC(=O)N1c2ccc(S(=O)(=O)NCCC(=O)Nc3ccc(Br)c(C)c3)cc2CC1C (centres undefined)	8.2µM*	1.5%	5.17µM*	x	9.0%	0.0%
O=C1COc2ccc(-c3csc(NCCc4ccccc4)n3)cc2N1	16.4µM*	-10.9%	3.66µM*	-23.1%	-14.3%	6.5%
CN(C)CCC(=O)N1C/C(=C/c2ccccc2)C(=O)/C(=C\c2ccccc2)C1	1.84µM*	x	1.84µM*	u	u	x
COCc1c(C(=O)N2CCCCCC2)cnn1-c1nccc(-c2cccs2)n1	-1.2%	x	-5.3%	x	x	x
CN1CCN(S(=O)(=O)c2ccc(-c3noc(C4CCN(S(C)(=O)=O)CC4)n3)cc2)CC1	-7.1%	-10.3%	-11.4%	-1.6%	-15.2%	0.0%
CCCCCCCCCCCCCCCC(=O)OCCC1CCN(CCCN2c3ccccc3Sc3ccc(S(=O)(=O)N(C)C)cc32)CC1	0.8%	x	-20.0%	x	x	x
COc1ccc(/C([O-])=C(/C(=S)Nc2ccc(C)c(C)c2)n2c[n+](C)c3ccccc32)cc1OC	29.1µM*	-5.4%	u	u	-15.9%	0.0%
Cc1sc2nc(C3CC3)nc(N3CCN(C(=O)c4ccc(Cl)cc4)CC3)c2c1C	u	-10.2%	18.4µM*	-12.0%	-14.0%	4.3%
O=C(O)c1cccc(S(=O)(=O)N2CCN(C(c3ccccc3)c3ccccc3)CC2)c1	7.2%	-10.2%	5.2%	-9.0%	0.8%	x
O=C1C=C(c2ccc3ccccc3c2)C[C@@H](c2ccc(Cl)cc2)C1	u	-26.4%	u	0.5%	-29.2%	0.9%
CC(NC(=O)Nc1ccccc1O)(C(F)(F)F)C(F)(F)F	u	-7.2%	u	26.7µM*	9.7%	0.0%
SMILES	TDP1 cell CPT	KAT2A inh	TDP1 cell noCPT	PLK1 PBD inh	VDR inhibitor	TDP1 block
O=C(/C=C/c1ccccc1)CCN1CCOCC1	0.92µM*	x	1.46µM*	21.2µM*	39.8µM*	x
Cc1cc(NC(=O)NC2(C(F)(F)F)Oc3ccc(Cl)cc3O2)no1 (centres undefined)	18.4µM*	-2.8%	18.4µM*	-9.9%	5.4%	-4.2%
COc1ccc(N2CCN(C(=O)c3cc4c(-c5ccccc5F)nn(C)c4s3)CC2)cc1	u	-6.2%	9.2µM*	x	-8.1%	9.3%
C/C(=C/c1ccccc1)C(=O)N1CCN(c2ccc(F)cc2)CC1	-6.4%	-15.6%	u	-11.7%	-23.4%	x
COc1ccc(OC)c(/C=C/C(=O)N(C)CC(=O)Nc2cc(C)ccc2C)c1	-16.4%	u	u	-2.3%	6.6%	0.0%
COCCNC(=O)C1CCC(CNS(=O)(=O)c2ccc3c(c2)CC(C)N3C(=O)C2CC2)CC1 (centres undefined)	-6.3%	-20.2%	-0.8%	-2.6%	-1.4%	3.1%
CCn1c2c(c(=O)n3ncc(C(=O)Nc4ccc(F)c(Cl)c4)c13)CN(Cc1ccc(OC)cc1)CC2	u	-19.0%	u	x	-6.7%	1.8%
Cc1nc(-c2ccc(C)c(S(=O)(=O)N3CCC(C(=O)NCc4ccc(F)cc4)CC3)c2)no1	2.59µM*	1.2%	5.17µM*	x	1.6%	0.5%
CC1CCCCN1C(=O)c1ccc(C(=O)c2ccccc2)cc1 (centres undefined)	u	-1.9%	14.6µM*	2.5%	-14.6%	-2.5%
O=C(NC1CCCc2ccccc21)C1CCN(C(=O)c2sccc2-n2cccc2)CC1 (centres undefined)	14.6µM*	-6.9%	u	-8.9%	2.6%	8.7%
CCOc1ccc(NC(=O)Cn2c(=O)n(Cc3ccco3)c(=O)c3ccc(C(=O)NC4CCCC4)cc32)cc1	u	-1.9%	-27.4%	x	-1.1%	0.0%
C=CCc1ccc(OCc2ccc(C(=O)Nc3ccc(NC(C)=O)cc3)o2)c(OC)c1	u	u	16.4µM*!	-1.3%	3.7%	5.3%
COC(=O)C1=C(C(=O)OC)[C@@H]2N(C)c3ccccc3[C@@]23C[C@@H](CO)N(C(=O)c2ccco2)C3=N1	x	x	x	x	x	6.5%[12.3 µM]
CC(=O)Nc1cccc(-c2nc3ccccc3[nH]2)c1	7.6%	-0.9%	2.5%	-1.5%	-16.4%	5.7%
CC(=O)Nc1ccc(/C=C/c2nc3ccccc3s2)cc1	u	x	11.2µM*	x	x	x
COc1cccc(-c2nc(NC3CCNCC3)c3ccccc3n2)c1	u	-10.6%	20.6µM*	x	1.0%	x
CSc1nc(Cl)cc(N2CCOCC2)n1	-4.7%	-9.2%	5.9%	-14.2%	-24.7%	7.5%

Compound activity: PubChem BioAssay, National Center for Advancing Translational Sciences (NCATS)
